Experimental data published in paper PMC5700166.

Columns and labels:
[1] = target: T1, GST-Nv-NF-kB (Ser allele) (Nematostella vectensis, UniProt A7UNT2 2-411); assay: protein-binding microarray (PBM); PBM: ~300 nM protein, 6 mM HEPES pH 7.8, 80 mM KCl, 0.5 mM EDTA, 0.5 mM EGTA, 6% glycerol, 35 ng/ul poly-dIdC, 1% milk, 1 h, room temperature; Ap Aiptasia and Nv Nematostella (sea anemones) / Co Capsaspora / Aq Amphimedon (sponge) / Dm Drosophila / Hu human; RHD is the Rel homology domain; high values mean tight binding; details: dsDNA, one strand shown
T1 sequence: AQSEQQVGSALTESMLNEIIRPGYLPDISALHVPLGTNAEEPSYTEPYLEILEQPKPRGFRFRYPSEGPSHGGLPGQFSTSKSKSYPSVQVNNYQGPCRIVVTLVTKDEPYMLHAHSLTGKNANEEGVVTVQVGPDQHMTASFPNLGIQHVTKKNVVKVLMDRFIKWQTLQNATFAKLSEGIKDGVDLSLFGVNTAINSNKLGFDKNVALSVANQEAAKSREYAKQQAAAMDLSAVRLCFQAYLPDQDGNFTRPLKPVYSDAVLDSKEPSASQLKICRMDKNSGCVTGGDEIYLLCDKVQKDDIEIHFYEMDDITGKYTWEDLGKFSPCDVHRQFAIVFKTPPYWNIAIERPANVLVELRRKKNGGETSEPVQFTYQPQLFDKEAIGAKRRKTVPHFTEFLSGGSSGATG

GST-Hu-p50 = GST-Hu-p50 (Homo sapiens, UniProt P19838 7-356); assay: as above; details: dsDNA, one strand shown
Sequence of GST-Hu-p50 (P19838 7-356): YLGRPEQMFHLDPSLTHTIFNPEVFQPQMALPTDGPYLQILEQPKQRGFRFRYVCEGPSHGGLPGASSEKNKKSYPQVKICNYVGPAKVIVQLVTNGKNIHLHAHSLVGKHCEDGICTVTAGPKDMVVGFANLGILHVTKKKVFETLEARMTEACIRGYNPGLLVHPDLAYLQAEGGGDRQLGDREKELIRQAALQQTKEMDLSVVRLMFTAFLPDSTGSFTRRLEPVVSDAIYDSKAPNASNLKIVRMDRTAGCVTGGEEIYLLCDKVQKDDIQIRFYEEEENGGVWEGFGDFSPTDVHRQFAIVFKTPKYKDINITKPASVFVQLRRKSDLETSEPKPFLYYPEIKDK

| Sequence | binding signal [1] | binding signal (GST-Hu-p50) |
| --- | --- | --- |
| CCGATTAACATCACATACTCCCCTGATGTTAATCGGGTCTTGATTCGCTTGACGCTGCTG | 4.25 z-score | 3.33 z-score |
| CCGATTAACATCAAGTATTCCCATGATGTTAATCGGGTCTTGATTCGCTTGACGCTGCTG | 2.35 z-score | 1.64 z-score |
| CCGATTAACATCAATTTCCCGCCTGATGTTAATCGGGTCTTGATTCGCTTGACGCTGCTG | 4.4 z-score | 2.33 z-score |
| CCGATTAACATCAGGATTTTACCTGATGTTAATCGGGTCTTGATTCGCTTGACGCTGCTG | 3.67 z-score | 2.65 z-score |
| CCGATTAACATCACAAAAATCCCTGATGTTAATCGGGTCTTGATTCGCTTGACGCTGCTG | 5.52 z-score | 5.26 z-score |
| CCGATTAACATCACGGGGGGTAATGATGTTAATCGGGTCTTGATTCGCTTGACGCTGCTG | 2.9 z-score | 2.48 z-score |
| CCGATTAACATCAGGGATTACCATGATGTTAATCGGGTCTTGATTCGCTTGACGCTGCTG | 2.16 z-score | 1.76 z-score |
| CCGATTAACATCAAAAATTGCCCTGATGTTAATCGGGTCTTGATTCGCTTGACGCTGCTG | 2.01 z-score | 2.11 z-score |
| CCGATTAACATCAGGGAGATTTATGATGTTAATCGGGTCTTGATTCGCTTGACGCTGCTG | 4.27 z-score | 4.86 z-score |
| CCGATTAACATCAAATAGCCCCCTGATGTTAATCGGGTCTTGATTCGCTTGACGCTGCTG | 3.62 z-score | 4.73 z-score |
| CCGATTAACATCAGGAAATCCCATGATGTTAATCGGGTCTTGATTCGCTTGACGCTGCTG | 1.81 z-score | 3.19 z-score |
| CCGATTAACATCAATTTTCCCAATGATGTTAATCGGGTCTTGATTCGCTTGACGCTGCTG | 4.62 z-score | 3.18 z-score |
| CCGATTAACATCACCAGTTTCCCTGATGTTAATCGGGTCTTGATTCGCTTGACGCTGCTG | 4.89 z-score | 2.39 z-score |
| CCGATTAACATCAAGCAACCCCCTGATGTTAATCGGGTCTTGATTCGCTTGACGCTGCTG | 3.95 z-score | 4.45 z-score |
| CCGATTAACATCAAGAGACCCCCTGATGTTAATCGGGTCTTGATTCGCTTGACGCTGCTG | 2.79 z-score | 3.43 z-score |
| CCGATTAACATCATGTTGGGAAATGATGTTAATCGGGTCTTGATTCGCTTGACGCTGCTG | 2.11 z-score | 1.47 z-score |
| CCGATTAACATCAGGGGAGTAAATGATGTTAATCGGGTCTTGATTCGCTTGACGCTGCTG | 3.92 z-score | 2.72 z-score |

| Sequence | binding signal [1] | binding signal (GST-Hu-p50) |
| --- | --- | --- |
| CCGATTAACATCAGGGTGTTTTATGATGTTAATCGGGTCTTGATTCGCTTGACGCTGCTG | 2.32 z-score | 4.01 z-score |
| CCGATTAACATCAGGGGTAGGTTTGATGTTAATCGGGTCTTGATTCGCTTGACGCTGCTG | 1.33 z-score | 1.07 z-score |
| CCGATTAACATCAGGGAAAACGATGATGTTAATCGGGTCTTGATTCGCTTGACGCTGCTG | 6.01 z-score | 2.13 z-score |
| CCGATTAACATCAGGAAAACCCATGATGTTAATCGGGTCTTGATTCGCTTGACGCTGCTG | 1.48 z-score | 2.32 z-score |
| CCGATTAACATCAGGAATACCCCTGATGTTAATCGGGTCTTGATTCGCTTGACGCTGCTG | 4.15 z-score | 5.04 z-score |
| CCGATTAACATCATAAGCGGGGATGATGTTAATCGGGTCTTGATTCGCTTGACGCTGCTG | 3.83 z-score | 3.66 z-score |
| CCGATTAACATCACGTTCCCCCCTGATGTTAATCGGGTCTTGATTCGCTTGACGCTGCTG | 5.78 z-score | 5.15 z-score |
| CCGATTAACATCAGGGGACACCCTGATGTTAATCGGGTCTTGATTCGCTTGACGCTGCTG | 3.12 z-score | 3.82 z-score |
| CCGATTAACATCAAGCAATTCCCTGATGTTAATCGGGTCTTGATTCGCTTGACGCTGCTG | 3.87 z-score | 2.99 z-score |
| CCGATTAACATCAACATCCCCCCTGATGTTAATCGGGTCTTGATTCGCTTGACGCTGCTG | 5.5 z-score | 4.91 z-score |
| CCGATTAACATCACCTTCCCCCCTGATGTTAATCGGGTCTTGATTCGCTTGACGCTGCTG | 5.23 z-score | 4.59 z-score |
| CCGATTAACATCAAGGAAACCCCTGATGTTAATCGGGTCTTGATTCGCTTGACGCTGCTG | 3.81 z-score | 5.22 z-score |
| CCGATTAACATCACGGGTTTCCCTGATGTTAATCGGGTCTTGATTCGCTTGACGCTGCTG | 4.88 z-score | 3.17 z-score |
| CCGATTAACATCAGGCCTCCCCCTGATGTTAATCGGGTCTTGATTCGCTTGACGCTGCTG | 4.46 z-score | 4.37 z-score |
| CCGATTAACATCAAATAGGGAATTGATGTTAATCGGGTCTTGATTCGCTTGACGCTGCTG | 4.24 z-score | 3.55 z-score |
| CCGATTAACATCAGAAATTTTCCTGATGTTAATCGGGTCTTGATTCGCTTGACGCTGCTG | 1.33 z-score | 2.13 z-score |
